Active and inactive are the calls of the source.
Test: growth of efflux-deficient E. coli DRC39 – strain DRC39, OD650, 48 h, E. coli filamentation inducers, primary screen (AID 1179);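 also: screen aims at cell division blockers that make cells filament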
Conditions: E. coli DRC39 delta-acrAB growth, higher = more signal, called active from +8 up or from −8 down
For `NC(=O)N1C(=O)C2C(C1=O)C1C=C(CCCO)C2C(c2ccc(CN3CCCC3)cc2)N1Cc1cccc(OC(F)(F)F)c1` (stereo not drawn), the z-score was -0.579 (inactive). For `COc1ccc([Si](C)(C)[C@H]2[C@H](CCn3cc([C@H](O)c4ccccc4)nn3)O[C@@]3(C(=O)N(c4ccccc4)c4ccccc43)[C@@H]2C)cc1`, the z-score was 0.0139 (inactive). With `CCCC=C(CCC)[C@@H](NC(=O)c1ccccc1)c1ccc(C(=O)OC)cc1` the z-score was -0.078 (inactive).

Test: viability profiling in RPMI8226 myeloma cells – cell-based, resazurin fluorescence, basal, 24 h, PK04 Diversity Set, profiling panel (AID 1180);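 also: RPMI8826 multiple myeloma cell line at 5000 cells per well; test concentration not given here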
Conditions: higher = more signal
In the case of `COC(=O)[C@@]1(Cc2ccc(F)cc2)[C@H]2c3cc(C(=O)N(C)C)n(CCN4CCOCC4)c3C[C@H]2CN1C(=O)c1ccccc1`, the z-score is reported as 0.874. Work on `C[N+](C)(C)CCCCCCNC(=O)[C@@H]1C[C@@H]2C(=O)N[C@@H](Cc3ccccc3)C(=O)N2[C@@H]1c1ccc(O)cc1` yielded a z-score of 0.25. For `CO[C@H]1O[C@H](CO)[C@@H](OC(=O)Nc2ccc(C(F)(F)F)cc2)[C@H](OC(=O)Nc2ccccc2-c2ccccc2)[C@@H]1OC(=O)Nc1ccccc1-c1ccccc1`, the z-score was -0.94. `C=C(CCCC)/C(=C/C[C@H](OC(C)=O)c1cccc(OCCO)c1)c1cc(C(=O)OC)ccc1OC` gave a z-score of 1.43. `COc1ccc([Si](C)(C)[C@H]2[C@H](CCn3cc([C@H](O)c4ccccc4)nn3)O[C@@]3(C(=O)N(C)c4c(Br)cc(C)cc43)[C@@H]2C)cc1` gave a z-score of -5.5. Molecule `COCCOC(=O)N1C(=O)[C@@]2(c3cc(C#CC4(O)CCCCCC4)ccc31)[C@H](C(=O)N1CCc3cc(OC)c(OC)cc3C1)[C@H]1C(=O)O[C@H](c3ccccc3)[C@H](c3ccccc3)N1[C@@H]2c1ccc(O)cc1` has a z-score of -0.0713. `C=CCOC(=O)[C@H]1[C@@H]2C(=O)O[C@@H](c3ccccc3)[C@@H](c3ccccc3)N2[C@@H](c2ccc(OCCOC(=O)[C@H]3C[C@H]4C(=O)NCC(=O)N4[C@H]3c3ccc(O)cc3)cc2)[C@]12C(=O)Nc1ccc(I)cc12` gave a z-score of 0.642. In the case of `COCCOC(=O)N1C(=O)[C@@]2(c3cc(C#CC4=CCCCC4)ccc31)[C@H](c1ccc(OCCO)cc1)N1[C@H](c3ccccc3)[C@H](c3ccccc3)OC(=O)[C@H]1[C@@H]2C(=O)N1CCCCCCC1`, the z-score is reported as -0.435. `CCOC(=O)C1=C(C(=O)OCC)N(S(=O)(=O)CC[Si](C)(C)C)[C@H](c2ccccc2)CC1` gave a z-score of -4.03. Molecule `C=CCC(OC(C)=O)[C@@H]1[C@@H](N(Cc2cc3ccccc3o2)C(=O)c2ccc(-c3ccccc3)cc2)c2cc(OCCCO)ccc2N1C(=O)c1ccc2ccccc2n1` (stereo partly drawn) has a z-score of 0.97. For `O=C1O[C@@H](c2ccccc2)[C@@H](c2ccccc2)N2[C@@H](c3ccc(O)cc3)[C@]3(C(=O)Nc4ccc(C#CC5=CCCCC5)cc43)[C@@H](C(=O)N3CCCCCCC3)[C@H]12`, the z-score was 0.177. In the case of `COCCOC(=O)N1C(=O)[C@@]2(c3cc(C#CCC(C(=O)OC)C(=O)OC)ccc31)[C@H](C(=O)N1CCc3cc(OC)c(OC)cc3C1)[C@H]1C(=O)O[C@H](c3ccccc3)[C@H](c3ccccc3)N1[C@@H]2c1ccc(O)cc1`, the z-score is reported as -0.888. For `C=C(/C(=C/C[C@H](OC(=O)c1ccncc1)c1ccccc1OCCO)c1cc(C(=O)OC)ccc1OC)C(C)C`, the z-score was 0.956. `NCCCC[C@@H]1NC(=O)[C@H]2C[C@@H](C(=O)O)[C@@H](c3cccc(OCCO)c3)N2C1=O` showed a z-score of -0.438. `CCCCN1CC=CC23O[C@@H]4/C=C\CCC(C)OC(=O)C4[C@H]2C(=O)N(C(C)CO)[C@@H]3C1=O` (stereo partly drawn) gave a z-score of -0.175. `CC(=O)c1ccc(C(O)C2C=CC3C(=O)NC(=O)C3N2Nc2ccc(Cl)cc2Cl)cc1` (stereo not drawn) showed a z-score of -1.8. Work on `C[N+](C)(C)CCCC[C@@H]1NC(=O)[C@H]2C[C@@H](C(=O)NCCCCCNC(=O)CS)[C@@H](c3ccc(O)cc3)N2C1=O` yielded a z-score of -0.178. In the case of `CN(C)CCCCNC(=O)[C@H]1C[C@H]2C(=O)N[C@@H](Cc3ccccc3)C(=O)N2[C@H]1c1cccc(OCCO)c1`, the z-score is reported as 1.06. `NC(=O)NCC#Cc1ccc2c(c1)[C@]1(C(=O)N2)[C@H](C(=O)Nc2nc3ccccc3s2)[C@H]2C(=O)O[C@H](c3ccccc3)[C@H](c3ccccc3)N2[C@@H]1c1ccc(OCCO)cc1` gave a z-score of -0.271. `CC(C)CNC(=O)[C@@H]1c2ccccc2C(=O)N(Cc2ccccc2Cl)[C@H]1c1ccc(CO)cc1` showed a z-score of 0.943. `C=CCNC(=O)[C@H]1[C@@H]2C(=O)O[C@@H](c3ccccc3)[C@@H](c3ccccc3)N2[C@@H](c2ccc(O)cc2)[C@]12C(=O)Nc1ccc(C#CC3=CCCCC3)cc12` gave a z-score of -5.43. For `CN(C)C(=O)[C@]1(Cc2ccccc2CN=[N+]=[N-])N=C(c2ccc(OCCCO)cc2)O[C@@H]1c1ccccc1N=[N+]=[N-]`, the z-score was -1.63. Work on `COCCn1c(C(=O)N2CCCC2)cc2c1C[C@H]1CN(C(=O)c3ccccc3)[C@@](Cc3ccccc3)(C(=O)OC)[C@@H]21` yielded a z-score of -0.923. In the case of `CCCC[C@@H](O)C1=C(COC)Cn2c(=O)n(-c3ccccc3)c(=O)n2[C@H]1CO`, the z-score is reported as -0.0456. Molecule `CN(C)C(=O)[C@]1(Cc2ccccc2)N=C(c2ccc(OCCCO)cc2)O[C@@H]1c1ccccc1` has a z-score of -0.247. Molecule `COc1ccc([Si](C)(C)[C@H]2[C@H](CCO)O[C@@]3(C(=O)N(Cc4ccc(N5CCOC5=O)cc4)c4ccccc43)[C@@H]2C)cc1` has a z-score of -2.06. Molecule `C=CCC(OC(C)=O)[C@@H]1[C@@H](N(Cc2cccc3ccccc23)C(=O)c2ccc(-c3ccccc3)cc2)c2cc(OCCCO)ccc2N1C(=O)c1ccc2ccccc2n1` (stereo partly drawn) has a z-score of 0.485. Molecule `C=CC[C@@]1(C(=O)O)N=C(c2ccc(OCCCO)cc2)O[C@@H]1c1ccccc1CN=[N+]=[N-]` has a z-score of 1.1. `COC(=O)c1c(CC[C@@H](CO)NC(=O)N[C@@H](Cc2ccccc2)Cn2cc(-c3cncn3C)nn2)oc(C(C)=O)c1C(=O)OC` showed a z-score of -0.332. In the case of `COC(=O)Cn1c(C(=O)N(C)C)cc2c1C[C@H]1CN(C(=O)c3ccccc3)[C@@](Cc3ccc(OC)cc3)(C(=O)OC)[C@@H]21`, the z-score is reported as -0.876. Work on `CCCC=C(CCC)[C@@H](NS(=O)(=O)c1ccc(Cl)cc1)c1ccccc1` yielded a z-score of -0.321. `COc1ccc(CCNC(=O)[C@@H]2c3ccccc3C(=O)N(CC34CC5CC(CC(C5)C3)C4)[C@H]2c2ccc(CO)cc2)cc1` gave a z-score of 0.618. In the case of `NC(=O)N1C(=O)C2C(C1=O)C1C=C(CCCO)C2C(c2ccc(CN3CCCC3)cc2)N1Cc1cccc(OC(F)(F)F)c1` (stereo not drawn), the z-score is reported as -0.884. In the case of `COc1ccc([Si](C)(C)[C@H]2[C@H](CCn3cc([C@H](O)c4ccccc4)nn3)O[C@@]3(C(=O)N(c4ccccc4)c4ccccc43)[C@@H]2C)cc1`, the z-score is reported as -1.34. `CCCC=C(CCC)[C@@H](NC(=O)c1ccccc1)c1ccc(C(=O)OC)cc1` gave a z-score of -0.0265.

— PubChem BioAssay
